# Data from PubChem BioAssay (NCATS).
# Results filed as inconclusive are left out. Where a call stands in place of a potency, no number is given. The source made the active and inactive calls. Calls come from the whole dose curve; as a rule, active = well fitted inhibition curve with a large enough effect; inconclusive = small, poorly fitted or top-dose-only effect; inactive = flat fitted curve, though single readings scatter.
# Target: Calcium and integrin-binding protein 1 (Homo sapiens) (UniProt Q99828)
# Experiment: Primary qHTS for Identification of Calcium Integrin Binding Protein 1 (CIB1) Competitor (AID 1508620);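 note: GST tagged CIB1 binding a fluorescein labelled alphaIIb integrin peptide tracer; top concentration of the series differs between compounds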
# Details: CIB1-GST / FITC-alphaIIb peptide fluorescence polarization; series mostly up to 114 µM
# Procedure, shortened: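 Fluorescence polarization competition: CIB1-GST (1 uM final) preincubated with compound 15 min at room temperature, then FITC-labeled alphaIIb peptide (100 nM final) added for another 15 min. Polarization read at Ex 480/Em 540.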
# Chain of Calcium and integrin-binding protein 1 (Homo sapiens) (Q99828 whole entry, looked up): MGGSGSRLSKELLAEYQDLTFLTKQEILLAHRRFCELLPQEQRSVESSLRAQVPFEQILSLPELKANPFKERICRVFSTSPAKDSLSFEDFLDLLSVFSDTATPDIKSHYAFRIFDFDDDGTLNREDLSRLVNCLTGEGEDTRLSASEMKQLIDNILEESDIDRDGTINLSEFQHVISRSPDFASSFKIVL
row,SMILES,Potency
1,O=C(NCc1ccccc1)c1ccc2c(=O)n(-c3cccc(C(F)(F)F)c3)c(=S)[nH]c2c1,inactive
2,COc1ccncc1C(=O)NC(=O)Nc1ccc(-c2ccccc2)c(C(F)(F)F)c1,inactive
3,COc1cc2c(cc1O)C1(Cc3ccc4c(c3C1O)OCO4)[N+](C)([O-])CC2 (stereo unspecified),inactive
4,COc1c(F)cccc1C(=O)N1C[C@@H](C)CC[C@H]1CNc1ccc(Br)cn1,inactive
5,CC(=O)OC1CC(C)C2(CCC3(CC(=O)OC3O)O2)C2(C)CCCC(C)(C)C12 (stereo unspecified),inactive
6,CC(C)(C)C1CCN(C(=O)n2ncc(C(O)(c3ccccc3)c3ccccc3)n2)CC1,inactive
7,Cc1cc(NC(=O)c2cccc(NC(=O)/C=C/CN(C)C)c2)ccc1Nc1nccc(-c2cccnc2)n1,inactive
8,CCCCCCCOc1cc2c(cc1/C(C)=C/c1ccc(C(=O)O)cc1)C(C)(C)CCS2(=O)=O,inactive
9,C[C@@H](NC(=O)C(=O)c1c[nH]c2ccc([N+](=O)[O-])cc12)c1ccccc1,inactive
10,O=C(OC1CN2CCC1CC2)N1CCc2ccccc2C1c1ccccc1 (stereo unspecified),inactive
11,C[C@H]1CC[C@@]2(OC1)O[C@H]1CC3[C@@H]4CC[C@@H]5C[C@@H](O[C@@H]6O[C@H](CO)[C@@H](O[C@@H]7O[C@H](CO[C@@H]8OC[C@@H](O)[C@H](O)[C@H]8O)[C@@H](O[C@@H]8O[C@H](CO)[C@H](O)[C@H](O)[C@H]8O)[C@H](O)[C@H]7O)[C@H](O)[C@H]6O)CC[C@]5(C)C4CC[C@]3(C)[C@H]1[C@@H]2C (stereo partly specified),inactive
12,C/C(=C\Cc1c(O)c(Cl)c(C)c(C=O)c1O)CC/C=C(\C)[C@H]1CC(=O)C(C)(C)O1,inactive
13,COC(=O)C(Cc1ccc(OCCn2c(=O)sc3cc(C(=O)c4ccccc4)ccc32)cc1)C(=O)OC,inactive
14,N#Cc1ccc(O[C@@H]2c3ccccc3C[C@H]2N2CCC[C@@H](N)C2)c(Cl)c1,inactive
15,Fc1ccc(-c2cncc(CN3CCN(c4cccc5c4OCCO5)CC3)c2)cc1,inactive
16,Cc1nc(NC(=O)N2CCC[C@H]2C(N)=O)sc1-c1ccnc(C(C)(C)C(F)(F)F)c1,inactive
17,O=C(Nc1ccccc1)N1CCN(c2nc(-c3ccccc3)ns2)CC1,inactive
18,CC(C)=CCCC1(C)/C=C/C(OC(=O)C=C(C)C)C(C)(O)/C=C/C(=O)/C(CO)=C\C1 (stereo unspecified),inactive

row,SMILES,Potency
1,CNC(=O)c1ccc2c(c1)CCO[C@H]2CCN1CCN(c2ccc(OC)cc2)CC1,inactive
2,Cc1ccc(OC[C@H](O)[C@H](C)NC(C)C)c2c1CCC2,inactive
3,CC1(C)SCCN(S(=O)(=O)c2ccc(Oc3ccncc3)cc2)[C@H]1C(=O)NO,inactive
4,C=C[C@@]1(C)CCC2C(=CCC3[C@]2(C)CCC[C@@]3(C)C(=O)O)C1 (stereo partly specified),inactive
5,COc1cccc(CN(C(=O)CC(C)(C)C)[C@H]2C[C@H](C(=O)N3CCNCC3)N(Cc3ccc4c(c3)OCO4)C2)c1,inactive
6,COc1cc(CCC2=NN=C(NC(=O)c3ccc(N4C[C@@H](C)N[C@@H](C)C4)cc3)C2)cc(OC)c1,inactive
7,C1=Cc2ccccc2C(=C2CCN(CCCCc3nn[nH]n3)CC2)c2ccccc21,inactive
8,CC1(C)CC[C@]2(C(=O)O[C@@H]3O[C@H](CO)[C@@H](O)[C@H](O)[C@H]3O)CC[C@]3(C)C(=CCC4[C@@]5(C)CC[C@H](O[C@@H]6O[C@H](C(=O)O)[C@H](O)[C@H](O)[C@H]6O)C(C)(C)C5CC[C@]43C)[C@@H]2C1 (stereo partly specified),inactive
9,COc1ccc(NC(=O)c2ccc(-c3ccc(C(=N)N)cc3C)cc2)cc1N1CCN(C)CC1,inactive
10,COc1cc(/C=C/C(=O)NCCn2c(C(F)(F)F)cc3ccccc32)cc(OC)c1OC,inactive
11,CCC(C)CNCC(=O)N1CCc2sccc2C1COc1cccc(C)c1 (stereo unspecified),inactive
12,CCN1CCN(Cc2ccc(C(=O)Nc3ccc(C)c(Oc4ccc5c(c4)CC(=O)N5)c3)cc2C(F)(F)F)CC1,inactive
13,Cc1[nH]c2ccccc2c1CCNCc1ccc(/C=C/C(=O)NO)cc1,inactive
14,COc1ccc(-c2ccccc2)cc1NS(=O)(=O)c1cc(Cl)cc(Cl)c1O,inactive
15,COc1cccc(-c2cn(-c3ccc(CCN4CCC(O)CC4)cc3)c3ncnc(N)c23)c1,inactive
16,Cc1cc(-c2cnc(N)c3c(-c4ccc5scnc5c4)csc23)n(C)n1,inactive
17,C=C(C)[C@@H]1CC=C(COC(=O)NC(=O)c2ncn3c(=O)n(C)nnc23)CC1,inactive
18,N#Cc1cnc2c(Cl)cc(NCc3cn(CCN4CCCCCC4)nn3)cc2c1Nc1ccc(F)c(Cl)c1,inactive
